Our source for the PBM binding z-score values is the supplement of paper PMC6555819.

In this test the test system is FXR:RXRa (NR concentration 270 nM, RXRa partner concentration 90 nM). Description: PBM binding z-score (relative to random genomic background probes); higher = stronger binding; sequences stand for … in GC…GCGATTGACAGCGTAGAATGAAGG
The procedure, abridged:
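The probes on custom Agilent 4×180K protein-binding microarrays were double-stranded, with 34-nt variable regions bearing direct-repeat seeds, single-nucleotide variants, half-site ablations and random human genomic background sequences. Incubation lasted 1 h with ligand-free nuclear receptor dimers in PBS pH 7.4, 2% milk, 0.02% Triton X-100, 1 mM DTT, 0.2 mg/mL BSA and 0.4 mg/ml salmon testes DNA. Antibodies against each partner (one per run) detected bound dimers, and fluorescence scans were regression-normalized. Binding z-scores take the random background probes as reference.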
In turn, AAATGTAGGTTATCGGGTCATTCAGTTTGCGCAT gave a PBM binding z-score of 3.38. With TCTTGTAGATCAACAGGAGGTAAAGAAAGATCGA the figure was -0.194; with CCTTACGGGTCACGAGGTTATGGCACGACGAGCG, 6.57; with CCTCGGAGGACAGAAGATCAGAGCTGTCCGCTTT, -0.222. Next, TTACCAAGGCGAGCTGAGGTCGTTGATCCAACTC: 0.487. With TCTAGTAGATCAGCAGGTTAAGAAAGCTGGCCAA the figure was 0.258; with GCGACTGGGGCATCAGCAGGTTACGATAACTTAA, -0.306. On to CGAACTAGGTCATCCAGGACAGTAAATACATTGA, for which the PBM binding z-score amounted to 4.22. With ACTATTAGTTGAGACGAAGGCAACCGATAGGTTG the figure was -0.426; with TCGAGTTGGTTAGTCGGGGCATTCAGCCAACATA, 0.0149; with TAGCCTAGGTCATTCAGGGGCCTGTATAGAAAGC, 4.5. With TAGCCAAGGTCATGGGCCAGTATACCACGCGAAC the figure was 7.33; with TCTAGTTGGGCACGGAGGTCACACACGACGGGTA, 2.68; with ATCTCTAGGTAAAGTACAGTGAAAGATCGATAGA, 0.412. Next, GTACCAAGATGAATAGGTCGTTGATGAGTAGGCG: -0.271; CGAACTAGGTCCGAACAGGACAGTGAAGGATGAT: -0.542; CTCGAAAGGTCGTTCTCAGGTGAGTATACCAAAC: 5.6. In turn, CAAACTAAGTCAAGGTCAAAGTCGGTTTGTGCCA showed a PBM binding z-score of 4.9. With GTTGCTAGGTCAGGTTGGTCAGCTAACGGGTACG the figure was 1.81; with CCAACGAGGGCATGAGTTGATAGCAAATGCCGAT, 0.351; with TCTTGTAGATCGGCAGGTTAAGAAAGCTGGCCAA, 0.24.

As for TCGAGTAGGTTAGGGGCATTCAAAATGGCGTCGA, the PBM binding z-score stood at 0.3. With TAGCCTAGGTCATTCAGGGGCCAGTCTAGAAAGC the figure was 4.72. With TCTCCTAGGTCAGTTGGTCAGCTAACGAGCTGCC the figure was 1.57; with ATCGAAAGGTCGTGAGGTGAGTGTACAGAAAGGC, 4.91; with CGTCAAAGTTCAAGGTAACGGAACAGAAAGCAGC, 6.15.

As for ACTATTAGTTGAGACGAGGGCAAACGATAGGTTG, the PBM binding z-score worked out at 0.392.

Take TCGAGTAGGTTAGGGGCTTTCAGAATGGCGTCGA: the PBM binding z-score is -0.147. CGAGCTAGGTCAAGGACAGTGAATCTCCGCACGC registered a PBM binding z-score of 3.4. On to ATCTCTAGGTAAGAAGTTCAGTGAAAGAGAGGAC, for which the PBM binding z-score came to 0.325. Next, TTACCAAGGGGAGCTGAGGTCGTTGATCCAACTC: 1.8. Next, ACAGACAGTTGAGTGAAGGTAACTCAGCTGGACG: 0.127. Turning to TCTCGGAGGACACGTAAGGTCAGAGCTCGACATC, the PBM binding z-score turned out to be 2.43. With ATCTCTAGGTAACAAGTTAAGTGAAAGAGAGGAC the figure was 0.803. Next, CTCGAAAAGTCGTGCTCAGGTGAGTATACCAAAC: 0.362; TGAATGAGGTTATAAGCTCAGGGAACGTTGCAAA: 1.24; AGAATGAGGTTATAAAGATCAGGGAATTGCGGTC: 1.45.

In the case of CAAACTAGGTCACCGGAAGGTCAACGTCCGCATG, the PBM binding z-score amounted to 6.21. With ATAGGTAGGTTAGCTGGGGTCATTCAGACTAGGC the figure was 4.92. Next, TCTATTAGTTGACTAGGGCAACCGAAACAGCGGA: 0.843.
